Each structure is given as a SMILES string. Inconclusive results are not listed. Activity calls are given as the source filed them. Calls follow the shape of the dose curve; as a rule, active = well fitted cell-killing curve with a large enough effect; inconclusive = small, poorly fitted or top-dose-only effect, or effect the other way; inactive = no such curve, though single readings can be large or run the other way.

These results are taken from PubChem BioAssay (NCATS).
Potency is read from the fitted curve at half-maximal effect.

This assay can be described thus: Quantitative highthroughput screen to assess conditional lethalithy of NOMO1 cells grown in Human Plasma-Like Medium with dialyzed fetal bovine serum (HPLM+ds) (AID 1963878). Also: nearly all actives have a fitted effect of over 35% in size. The conditions noted are these: NOMO1 AML cells in HPLM+ds, CellTiter-Glo viability, 48 h; series mostly up to 45.8 µM. In short, it runs like this: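 Each medium arm—HPLM with 10% dialyzed FBS, or RPMI1640 with 5 mM glucose and 10% untreated or dialyzed FBS—was screened against an 11-point, 3-fold compound titration for 48 h at 37 °C, with CellTiter-Glo luminescence as endpoint.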
As for `Cc1cccc2c1CC[C@H](CN1CCC(c3c(Cl)cccc3Cl)CC1)C[C@@H]2O`, the Potency was 8.33 µM (active).

As for `c1nc2nc(Nc3ccc(N4CCOCC4)cc3)nc(NC3CCCCC3)c2[nH]1`, the Potency is 14.8 µM (active).

With `O=C(Nc1nnc(-c2ccco2)o1)c1cc(-c2ccccc2)nc2ccccc12`, the Potency is 5.9 µM (active).

For `COc1ccc(-c2cc3c(C)nc(N)nc3n(C3CCC(OCCO)CC3)c2=O)cn1` (stereo unspecified), the Potency is 0.105 µM (active).

As to `CNC(=O)c1c(F)cccc1Nc1nc(Nc2cc3c(cc2OC)CCN3C(=O)CN(C)C)nc2[nH]ccc12`, the Potency was 16.6 µM (active). With `COc1cc2ncnc(Nc3cccc(Cl)c3)c2cc1OC` the figure was 4.69 µM (active). To `CN(C)c1ccc2cc(C(=O)N[C@@H](CCCN=C(N)CCl)C(=O)NCc3ccccc3)ccc2c1` belongs 23.5 µM (active); to `CC[C@@]1(O)C[C@H](O[C@H]2C[C@H](N(C)C)[C@H](O[C@H]3C[C@H](O)[C@H](O[C@H]4CCC(=O)[C@H](C)O4)[C@H](C)O3)[C@H](C)O2)c2c(cc3c(c2O)C(=O)c2c(O)cccc2C3=O)[C@@H]1C(=O)OC`, 1.18 µM (active). To `O=C(Nc1cccnc1)N1CCC(Cc2cccc(Oc3ccc(C(F)(F)F)cn3)c2)CC1` belongs 8.33 µM (active); to `Cc1nc(N)sc1-c1ccnc(Nc2ccc(N3CCOCC3)cc2)n1`, 4.18 µM (active); to `CNCCCC12CCC(c3ccccc31)c1ccccc12`, 18.7 µM (active).
